Common to all, as to test: DAPPL (digital affinity profiling via proximity ligation, sequencing); 10 mM Tris-HCl pH 7.5, 50 mM NaCl, 1 mM DTT, 4% glycerol, room temperature, 30 min; GST-TFs on glutathione beads, 16-mer random dsDNA library, 0.1% formaldehyde crosslink after washing; high values mean tight binding
For one test, the target named is T1, FEV (Homo sapiens, UniProt Q99581 1-238).
T1 sequence: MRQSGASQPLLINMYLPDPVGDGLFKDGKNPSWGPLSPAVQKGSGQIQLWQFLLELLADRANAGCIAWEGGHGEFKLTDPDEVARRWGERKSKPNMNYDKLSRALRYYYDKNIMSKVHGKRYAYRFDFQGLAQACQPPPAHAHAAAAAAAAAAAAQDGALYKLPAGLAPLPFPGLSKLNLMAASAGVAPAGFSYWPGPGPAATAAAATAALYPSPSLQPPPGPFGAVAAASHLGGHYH
The settings on record: protein: recombinant; tags: N-terminal GST; dsDNA, one strand shown. The gist of the method: (§1)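 Beads coated with glutathione captured GST-fused human transcription factors that had been expressed in yeast, and the factors were then given DNA barcodes and pooled with a tag-only sample. The pools were incubated with 200 nmole of a random double-stranded 16-mer DNA library in Tris/NaCl/DTT/glycerol buffer for 30 min at room temperature, washed, crosslinked with 0.1% formaldehyde and proximity-ligated with BsaI/T4 ligase at 37 °C for 1 h. PCR amplification and Illumina NextSeq500 sequencing came last. Binding signal is each hexamer's read frequency for a factor divided by its frequency for the tag-only sample.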

In a further test the target is ETV5 (Homo sapiens, UniProt P41161 1-510). The following applies: protein: recombinant; tags: N-terminal GST; dsDNA, one strand shown. Put shortly:
as §1

The next test concerns the target HSF1 (Homo sapiens, UniProt Q00613 1-529). The settings on record: protein: recombinant; tags: N-terminal GST; chain copies: 3; dsDNA, one strand shown. Put shortly: as §1
The target in a further test is T2, SPIC (Homo sapiens, UniProt Q8N5J4 1-248).
T2 sequence: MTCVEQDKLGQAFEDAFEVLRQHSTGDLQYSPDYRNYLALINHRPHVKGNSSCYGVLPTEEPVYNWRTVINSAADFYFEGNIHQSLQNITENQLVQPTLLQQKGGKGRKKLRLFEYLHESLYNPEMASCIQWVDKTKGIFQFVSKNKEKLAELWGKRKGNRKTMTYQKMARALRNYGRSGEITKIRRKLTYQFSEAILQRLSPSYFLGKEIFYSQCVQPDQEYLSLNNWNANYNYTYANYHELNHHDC
The settings on record: protein: recombinant; tags: N-terminal GST; dsDNA, one strand shown. The gist of the method:
as §1

A further test has as its target ELF4 (Homo sapiens, UniProt Q99607 1-663). The settings on record: protein: recombinant; tags: N-terminal GST; dsDNA, one strand shown. Put shortly: as §1
In the next test the target is T3, ELK4 (Homo sapiens, UniProt P28324-2 1-405).
T3 sequence: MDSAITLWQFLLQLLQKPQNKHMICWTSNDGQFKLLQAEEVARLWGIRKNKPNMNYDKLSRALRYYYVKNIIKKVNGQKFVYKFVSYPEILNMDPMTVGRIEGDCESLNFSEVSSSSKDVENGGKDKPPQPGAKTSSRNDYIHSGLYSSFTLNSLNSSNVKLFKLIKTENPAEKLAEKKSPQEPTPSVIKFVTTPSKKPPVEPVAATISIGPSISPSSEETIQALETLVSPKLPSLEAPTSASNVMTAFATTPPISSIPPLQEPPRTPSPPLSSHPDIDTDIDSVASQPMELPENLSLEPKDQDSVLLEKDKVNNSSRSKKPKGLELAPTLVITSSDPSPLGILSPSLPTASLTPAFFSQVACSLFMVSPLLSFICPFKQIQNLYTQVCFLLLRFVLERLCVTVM
The following applies: protein: recombinant; tags: N-terminal GST; dsDNA, one strand shown. Put shortly: as §1

The target in the next test is T4, ETV2 (Homo sapiens, UniProt O00321 1-342).
T4 sequence: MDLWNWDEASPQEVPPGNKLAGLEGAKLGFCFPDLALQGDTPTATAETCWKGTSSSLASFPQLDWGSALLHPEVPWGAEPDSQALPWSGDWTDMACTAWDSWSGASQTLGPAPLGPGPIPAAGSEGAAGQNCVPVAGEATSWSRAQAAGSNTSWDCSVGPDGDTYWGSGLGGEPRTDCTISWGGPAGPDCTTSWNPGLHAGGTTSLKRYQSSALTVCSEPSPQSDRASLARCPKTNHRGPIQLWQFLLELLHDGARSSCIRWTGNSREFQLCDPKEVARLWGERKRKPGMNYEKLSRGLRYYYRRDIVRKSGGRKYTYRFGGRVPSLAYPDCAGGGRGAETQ
The following applies: protein: recombinant; tags: N-terminal GST; dsDNA, one strand shown. The gist of the method:
as §1

The next test has as its target T5, ELF3 (Homo sapiens, UniProt P78545 1-371).
T5 sequence: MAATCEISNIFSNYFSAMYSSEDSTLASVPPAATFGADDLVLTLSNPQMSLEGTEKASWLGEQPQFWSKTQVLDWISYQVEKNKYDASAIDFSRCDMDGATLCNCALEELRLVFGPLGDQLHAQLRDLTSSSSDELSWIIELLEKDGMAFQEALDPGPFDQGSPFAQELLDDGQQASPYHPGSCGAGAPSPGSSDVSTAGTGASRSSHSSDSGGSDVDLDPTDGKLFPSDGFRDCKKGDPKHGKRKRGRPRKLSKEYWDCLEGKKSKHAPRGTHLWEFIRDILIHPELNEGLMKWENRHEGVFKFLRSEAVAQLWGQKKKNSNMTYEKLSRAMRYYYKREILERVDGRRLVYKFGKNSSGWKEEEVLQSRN
The settings on record: protein: recombinant; tags: N-terminal GST; dsDNA, one strand shown. The gist of the method:
as §1

For a further test, the target named is CRX (Homo sapiens, UniProt O43186 1-299). The settings on record: protein: recombinant; tags: N-terminal GST; dsDNA, one strand shown. Put shortly: as §1
Chain of CRX (O43186 whole entry): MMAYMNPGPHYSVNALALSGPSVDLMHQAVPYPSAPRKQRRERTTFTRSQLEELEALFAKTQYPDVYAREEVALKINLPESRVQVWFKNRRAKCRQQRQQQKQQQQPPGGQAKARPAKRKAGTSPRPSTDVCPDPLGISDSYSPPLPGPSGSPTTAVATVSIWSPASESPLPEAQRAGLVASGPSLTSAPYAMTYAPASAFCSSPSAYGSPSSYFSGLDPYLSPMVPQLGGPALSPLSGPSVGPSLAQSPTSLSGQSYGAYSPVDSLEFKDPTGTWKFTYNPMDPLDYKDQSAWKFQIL
A further test concerns the target ETV1 (Homo sapiens, UniProt P50549 1-477). The following applies: protein: recombinant; tags: N-terminal GST; dsDNA, one strand shown. Put shortly: as §1
The target of the next test is T6, ERF (Homo sapiens, UniProt P50548 1-548).
T6 sequence: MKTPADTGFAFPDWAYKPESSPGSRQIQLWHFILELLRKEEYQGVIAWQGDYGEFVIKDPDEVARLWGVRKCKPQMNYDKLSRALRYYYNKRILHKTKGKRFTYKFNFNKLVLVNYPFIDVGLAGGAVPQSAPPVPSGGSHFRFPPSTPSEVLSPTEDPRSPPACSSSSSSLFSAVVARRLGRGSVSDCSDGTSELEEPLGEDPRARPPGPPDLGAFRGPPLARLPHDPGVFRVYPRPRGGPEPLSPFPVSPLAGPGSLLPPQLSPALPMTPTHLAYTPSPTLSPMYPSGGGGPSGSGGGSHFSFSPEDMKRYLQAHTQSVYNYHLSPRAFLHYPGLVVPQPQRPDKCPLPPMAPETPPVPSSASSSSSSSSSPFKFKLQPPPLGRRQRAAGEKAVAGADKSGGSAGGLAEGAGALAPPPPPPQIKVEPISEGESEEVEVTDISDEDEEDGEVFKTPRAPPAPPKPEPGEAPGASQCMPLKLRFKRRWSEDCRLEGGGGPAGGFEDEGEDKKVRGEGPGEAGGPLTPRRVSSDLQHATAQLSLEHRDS
The settings on record: protein: recombinant; tags: N-terminal GST; dsDNA, one strand shown. The gist of the method: as §1

The target of the next test is T7, ETV3L (Homo sapiens, UniProt Q6ZN32 1-361).
T7 sequence: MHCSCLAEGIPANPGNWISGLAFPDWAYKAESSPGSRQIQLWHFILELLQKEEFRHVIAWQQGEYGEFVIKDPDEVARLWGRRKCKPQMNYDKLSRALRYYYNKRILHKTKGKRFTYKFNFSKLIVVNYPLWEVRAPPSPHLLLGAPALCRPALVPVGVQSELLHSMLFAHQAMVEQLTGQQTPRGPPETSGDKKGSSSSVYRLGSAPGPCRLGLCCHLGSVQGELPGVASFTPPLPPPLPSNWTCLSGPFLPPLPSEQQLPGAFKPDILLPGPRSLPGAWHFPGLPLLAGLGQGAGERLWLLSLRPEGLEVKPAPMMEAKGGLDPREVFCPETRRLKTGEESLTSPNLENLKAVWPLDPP
The settings on record: protein: recombinant; tags: N-terminal GST; dsDNA, one strand shown. The gist of the method: as §1

A further test deals with T8, ETS2 (Homo sapiens, UniProt P15036 1-469).
T8 sequence: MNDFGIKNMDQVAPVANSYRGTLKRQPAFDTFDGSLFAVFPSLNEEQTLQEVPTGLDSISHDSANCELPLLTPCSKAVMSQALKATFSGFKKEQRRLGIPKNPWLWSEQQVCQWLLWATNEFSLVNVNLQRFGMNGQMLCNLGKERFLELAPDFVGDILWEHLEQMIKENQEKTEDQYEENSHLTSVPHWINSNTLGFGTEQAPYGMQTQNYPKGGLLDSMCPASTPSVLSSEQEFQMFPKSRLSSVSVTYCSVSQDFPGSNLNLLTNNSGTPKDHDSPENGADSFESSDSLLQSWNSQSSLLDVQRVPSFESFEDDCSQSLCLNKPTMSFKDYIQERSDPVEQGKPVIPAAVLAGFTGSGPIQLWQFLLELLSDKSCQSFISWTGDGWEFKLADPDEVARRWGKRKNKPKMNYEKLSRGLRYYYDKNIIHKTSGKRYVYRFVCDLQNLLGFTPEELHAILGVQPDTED
The following applies: protein: recombinant; tags: N-terminal GST; dsDNA, one strand shown. The gist of the method: as §1

A further test concerns the target T9, SPDEF (Homo sapiens, UniProt O95238 1-335).
T9 sequence: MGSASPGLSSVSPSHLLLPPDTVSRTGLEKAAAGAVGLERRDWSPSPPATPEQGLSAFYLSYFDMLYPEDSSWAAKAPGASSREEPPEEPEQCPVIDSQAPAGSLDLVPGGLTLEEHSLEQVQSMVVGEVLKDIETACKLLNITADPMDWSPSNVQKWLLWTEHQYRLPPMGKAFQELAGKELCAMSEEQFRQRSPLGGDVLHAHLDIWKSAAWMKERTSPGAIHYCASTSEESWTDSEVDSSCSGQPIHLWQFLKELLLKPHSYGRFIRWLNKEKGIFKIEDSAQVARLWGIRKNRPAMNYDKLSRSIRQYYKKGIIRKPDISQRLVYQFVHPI
The settings on record: protein: recombinant; tags: N-terminal GST; dsDNA, one strand shown. Put shortly: as §1

Another test has as its target T10, ETV7 (Homo sapiens, UniProt Q9Y603 1-341).
T10 sequence: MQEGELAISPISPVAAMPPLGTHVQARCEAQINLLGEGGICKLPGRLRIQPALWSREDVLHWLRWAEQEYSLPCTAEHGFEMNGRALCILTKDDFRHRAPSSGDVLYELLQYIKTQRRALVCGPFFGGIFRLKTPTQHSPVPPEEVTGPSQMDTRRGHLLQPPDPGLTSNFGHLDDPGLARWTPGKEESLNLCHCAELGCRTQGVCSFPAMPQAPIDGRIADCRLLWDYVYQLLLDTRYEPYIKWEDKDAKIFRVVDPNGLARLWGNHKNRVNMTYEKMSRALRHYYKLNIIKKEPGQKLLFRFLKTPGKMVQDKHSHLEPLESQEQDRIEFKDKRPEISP
The settings on record: protein: recombinant; tags: N-terminal GST; dsDNA, one strand shown. Put shortly:
as §1

A further test concerns the target T11, ELF5 (Homo sapiens, UniProt Q9UKW6-2 1-255).
T11 sequence: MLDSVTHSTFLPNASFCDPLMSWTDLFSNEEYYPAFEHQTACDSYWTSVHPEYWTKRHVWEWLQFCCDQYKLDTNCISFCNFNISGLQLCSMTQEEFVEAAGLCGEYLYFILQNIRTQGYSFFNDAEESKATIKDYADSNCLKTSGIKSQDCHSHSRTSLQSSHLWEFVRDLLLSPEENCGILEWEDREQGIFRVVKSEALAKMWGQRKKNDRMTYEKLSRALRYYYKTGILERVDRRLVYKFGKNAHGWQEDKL
The following applies: protein: recombinant; tags: N-terminal GST; dsDNA, one strand shown. The gist of the method: as §1

The next test deals with T12, ETV3 (Homo sapiens, UniProt P41162-2 1-143).
T12 sequence: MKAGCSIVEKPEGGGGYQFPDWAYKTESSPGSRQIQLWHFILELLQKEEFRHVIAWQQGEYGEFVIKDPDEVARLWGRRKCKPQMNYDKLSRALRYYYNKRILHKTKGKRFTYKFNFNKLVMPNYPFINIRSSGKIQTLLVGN
The following applies: protein: recombinant; tags: N-terminal GST; dsDNA, one strand shown. Put shortly: as §1

In a further test the target is ETV6 (Homo sapiens, UniProt P41212 1-452). The settings on record: protein: recombinant; tags: N-terminal GST; dsDNA, one strand shown. Put shortly:
as §1

Chain of ETV1 (P50549 whole entry): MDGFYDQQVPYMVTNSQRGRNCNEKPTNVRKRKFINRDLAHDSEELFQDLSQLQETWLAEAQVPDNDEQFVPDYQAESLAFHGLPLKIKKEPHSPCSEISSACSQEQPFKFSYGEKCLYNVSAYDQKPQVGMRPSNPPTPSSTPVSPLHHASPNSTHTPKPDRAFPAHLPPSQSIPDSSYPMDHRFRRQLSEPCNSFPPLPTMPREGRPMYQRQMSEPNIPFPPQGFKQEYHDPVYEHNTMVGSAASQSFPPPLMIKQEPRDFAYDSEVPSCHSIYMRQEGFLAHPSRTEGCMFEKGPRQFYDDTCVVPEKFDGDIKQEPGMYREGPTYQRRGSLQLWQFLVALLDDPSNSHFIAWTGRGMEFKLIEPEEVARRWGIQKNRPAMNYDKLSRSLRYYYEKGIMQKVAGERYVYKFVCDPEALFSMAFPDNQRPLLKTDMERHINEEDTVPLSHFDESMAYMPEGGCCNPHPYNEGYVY
Chain of ETV5 (P41161 whole entry): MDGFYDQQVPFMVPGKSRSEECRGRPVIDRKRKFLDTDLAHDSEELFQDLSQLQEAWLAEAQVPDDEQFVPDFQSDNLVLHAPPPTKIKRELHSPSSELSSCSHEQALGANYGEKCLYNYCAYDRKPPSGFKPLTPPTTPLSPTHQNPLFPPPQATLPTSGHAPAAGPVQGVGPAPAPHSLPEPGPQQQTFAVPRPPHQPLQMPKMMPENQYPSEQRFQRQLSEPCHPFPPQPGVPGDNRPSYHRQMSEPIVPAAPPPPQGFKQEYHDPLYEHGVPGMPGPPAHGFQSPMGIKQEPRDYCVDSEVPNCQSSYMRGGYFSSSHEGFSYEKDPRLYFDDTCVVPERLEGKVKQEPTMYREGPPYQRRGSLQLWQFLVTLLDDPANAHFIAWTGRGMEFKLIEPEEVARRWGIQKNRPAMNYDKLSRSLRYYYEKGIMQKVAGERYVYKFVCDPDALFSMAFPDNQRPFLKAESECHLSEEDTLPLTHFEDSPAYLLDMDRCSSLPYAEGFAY
Chain of ETV6 (P41212 whole entry): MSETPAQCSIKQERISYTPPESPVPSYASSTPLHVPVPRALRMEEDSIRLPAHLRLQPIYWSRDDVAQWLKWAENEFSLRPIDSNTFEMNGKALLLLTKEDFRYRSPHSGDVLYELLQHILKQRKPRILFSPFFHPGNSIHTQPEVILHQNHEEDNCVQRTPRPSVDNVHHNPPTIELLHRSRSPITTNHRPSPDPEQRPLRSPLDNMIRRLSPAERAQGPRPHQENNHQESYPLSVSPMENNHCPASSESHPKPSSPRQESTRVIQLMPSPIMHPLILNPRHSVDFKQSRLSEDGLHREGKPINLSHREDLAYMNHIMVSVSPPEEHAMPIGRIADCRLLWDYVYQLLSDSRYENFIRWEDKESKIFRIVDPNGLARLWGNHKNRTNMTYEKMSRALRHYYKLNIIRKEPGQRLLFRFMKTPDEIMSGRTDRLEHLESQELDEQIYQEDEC
Chain of HSF1 (Q00613 whole entry): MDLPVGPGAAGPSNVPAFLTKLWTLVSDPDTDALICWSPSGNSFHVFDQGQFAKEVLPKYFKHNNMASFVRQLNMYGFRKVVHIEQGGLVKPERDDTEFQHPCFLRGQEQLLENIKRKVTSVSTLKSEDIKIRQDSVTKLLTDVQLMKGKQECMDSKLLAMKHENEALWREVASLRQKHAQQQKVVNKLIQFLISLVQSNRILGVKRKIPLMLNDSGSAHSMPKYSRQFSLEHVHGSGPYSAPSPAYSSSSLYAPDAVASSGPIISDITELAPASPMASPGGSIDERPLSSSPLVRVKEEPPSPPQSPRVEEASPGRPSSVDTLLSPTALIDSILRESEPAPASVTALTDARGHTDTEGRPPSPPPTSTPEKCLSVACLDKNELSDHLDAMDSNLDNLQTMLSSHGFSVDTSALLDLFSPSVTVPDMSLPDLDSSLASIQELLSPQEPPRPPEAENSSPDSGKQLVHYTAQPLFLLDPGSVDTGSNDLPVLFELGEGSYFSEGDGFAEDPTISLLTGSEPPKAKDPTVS
Chain of ELF4 (Q99607 whole entry): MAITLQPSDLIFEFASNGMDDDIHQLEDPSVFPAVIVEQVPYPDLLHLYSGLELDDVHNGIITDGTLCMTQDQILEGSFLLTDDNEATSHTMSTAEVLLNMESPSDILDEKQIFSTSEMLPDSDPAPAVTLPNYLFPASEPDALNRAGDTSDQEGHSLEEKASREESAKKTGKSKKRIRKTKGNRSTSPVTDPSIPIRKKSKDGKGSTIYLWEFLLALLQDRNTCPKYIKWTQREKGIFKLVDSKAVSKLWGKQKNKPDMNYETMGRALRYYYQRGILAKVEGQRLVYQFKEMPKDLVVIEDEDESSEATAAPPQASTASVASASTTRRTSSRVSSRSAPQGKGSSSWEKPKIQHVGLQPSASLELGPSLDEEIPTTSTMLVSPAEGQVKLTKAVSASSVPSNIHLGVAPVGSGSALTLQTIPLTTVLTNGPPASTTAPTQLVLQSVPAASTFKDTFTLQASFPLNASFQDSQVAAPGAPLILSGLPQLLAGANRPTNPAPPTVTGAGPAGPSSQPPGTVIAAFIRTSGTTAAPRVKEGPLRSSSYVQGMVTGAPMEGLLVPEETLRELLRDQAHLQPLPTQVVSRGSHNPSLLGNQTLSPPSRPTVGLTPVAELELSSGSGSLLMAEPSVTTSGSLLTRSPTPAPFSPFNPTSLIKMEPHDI

For the sequence GTACTT, the binding signal is 2.21 fold enrichment (6-mer frequency, TF over GST control) with FEV; 1.95 fold enrichment (6-mer frequency, TF over GST control) in the test with ETV5; 1.35 fold enrichment (6-mer frequency, TF over GST control) in the test with HSF1; 1.86 fold enrichment (6-mer frequency, TF over GST control) in the test with SPIC; 1.86 fold enrichment (6-mer frequency, TF over GST control) in the test with ELF4; 1.78 fold enrichment (6-mer frequency, TF over GST control) with ELK4. In addition, the binding signal with ETV2 was 1.88 fold enrichment (6-mer frequency, TF over GST control); in the test with ELF3, 2.04 fold enrichment (6-mer frequency, TF over GST control); in the test with CRX it was 1.6 fold enrichment (6-mer frequency, TF over GST control); in the test with ETV1 it was 2.05 fold enrichment (6-mer frequency, TF over GST control); with ERF, 1.64 fold enrichment (6-mer frequency, TF over GST control); with ETV3L, 1.87 fold enrichment (6-mer frequency, TF over GST control). In addition, the binding signal was 2.02 fold enrichment (6-mer frequency, TF over GST control) in the test with ETS2; 2.57 fold enrichment (6-mer frequency, TF over GST control) with SPDEF; 2.11 fold enrichment (6-mer frequency, TF over GST control) with ETV7; 2.51 fold enrichment (6-mer frequency, TF over GST control) in the test with ELF5; 1.97 fold enrichment (6-mer frequency, TF over GST control) with ETV3; 2.47 fold enrichment (6-mer frequency, TF over GST control) in the test with ETV6.

The values are drawn from publication PMC7862700, “An all-to-all approach to the identification of sequence-specific readers for epigenetic DNA modifications on cytosine”.
